The source made the active and inactive calls. Rule for the calls: active = hit-call score of the fitted dose curve at least 0.9, where 1 is the maximum; inactive = score below 0.9.

For one test, the target named is Transcription factor Sp1 (Homo sapiens) (UniProt P08047). Nature of the test: ATG_Sp1_CIS: Attagene CIS-FACTORIAL HepG2 Assay for human Specificity Protein 1 (Sp1) (AID 2282961). Particulars: HepG2 Sp1 cis-reporter transcription, actives raise or lower the signal. A digest of the protocol: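 Transient MRTU-transfected HepG2, 24 h compound exposure. Total RNA → oligo(dT) RT → PCR of reporter → 6-FAM primer extension → HpaI digest → CE. Endpoint fitted both directions vs DMSO.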
Chain of Transcription factor Sp1 (Homo sapiens) (P08047 whole entry, looked up): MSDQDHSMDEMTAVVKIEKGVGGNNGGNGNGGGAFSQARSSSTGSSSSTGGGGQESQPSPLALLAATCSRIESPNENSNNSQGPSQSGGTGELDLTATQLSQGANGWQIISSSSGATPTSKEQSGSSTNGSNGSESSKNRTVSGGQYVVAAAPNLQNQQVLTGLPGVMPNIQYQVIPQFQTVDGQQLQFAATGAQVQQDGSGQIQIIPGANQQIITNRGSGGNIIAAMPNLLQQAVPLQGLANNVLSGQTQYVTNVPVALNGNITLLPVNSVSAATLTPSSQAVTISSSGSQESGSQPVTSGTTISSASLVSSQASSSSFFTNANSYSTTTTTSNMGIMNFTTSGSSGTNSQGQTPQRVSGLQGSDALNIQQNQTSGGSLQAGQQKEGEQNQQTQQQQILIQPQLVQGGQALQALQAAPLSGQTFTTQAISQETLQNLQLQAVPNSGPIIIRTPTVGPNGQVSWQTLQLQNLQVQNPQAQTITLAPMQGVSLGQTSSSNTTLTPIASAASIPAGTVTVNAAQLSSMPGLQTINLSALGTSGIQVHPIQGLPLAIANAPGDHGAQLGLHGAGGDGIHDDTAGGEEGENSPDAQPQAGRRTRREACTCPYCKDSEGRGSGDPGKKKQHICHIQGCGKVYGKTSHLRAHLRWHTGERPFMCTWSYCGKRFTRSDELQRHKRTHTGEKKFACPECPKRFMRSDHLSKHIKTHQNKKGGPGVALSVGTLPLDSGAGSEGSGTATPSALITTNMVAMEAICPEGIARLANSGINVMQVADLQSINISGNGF
In the case of `Cn1c(-c2ccccc2)cc(-c2ccccc2)[n+]1C`, the result was inactive.

Regarding `CC(C)C1(C)N=C(c2ncccc2C(=O)O)NC1=O` (configuration not stated), the compound was classed as inactive.

Regarding `COc1ccc(-c2ccccc2)cc1NNC(=O)OC(C)C`, the compound was classed as inactive.

Take `CC(C)=CC1C(C(=O)OCc2coc(Cc3ccccc3)c2)C1(C)C` (configuration not stated): the call was inactive.

As to `CCSC(=O)N1CCCCCC1`, the compound was called inactive.

On to `COc1cc(Cl)c(OC)cc1Cl`, for which the outcome was inactive.

`OC(c1ccc(Cl)cc1)(c1ccc(Cl)cc1)C(Cl)(Cl)Cl`: the call was inactive.

As for `CCOP(=O)(OCC)Oc1nc(Cl)c(Cl)cc1Cl`, the outcome was inactive.

For the compound `COC(=O)N(C(=O)N1CO[C@@]2(C(=O)OC)Cc3cc(Cl)ccc3C2=N1)c1ccc(OC(F)(F)F)cc1`, the compound was classed as inactive.

With `Cc1nc(N(C)C)nc(OC(=O)N(C)C)c1C`, the compound was called inactive.

On to `CC(C)N1C(=O)c2ccccc2NS1(=O)=O`, for which the result was inactive.

With `Nc1c(Cl)c(Cl)nc(C(=O)O)c1Cl`, the compound was classed as inactive.

Take `CC1(C)C(C=C(Cl)Cl)C1C(=O)OC(C#N)c1cccc(Oc2ccccc2)c1` (configuration not stated): the compound was called inactive.

As to `COC(=O)NS(=O)(=O)c1ccc(N)cc1`, the compound was classed as inactive.

With `Cc1cc(C)nc(Nc2ccccc2)n1`, the compound was called inactive.

Turning to `CNC(=O)Oc1cccc2ccccc12`, the call was inactive.

`O=C(O)c1c(Cl)ccc2cc(Cl)cnc12`: the call was inactive.

For the compound `O=C1C2CC=CCC2C(=O)N1SC(Cl)(Cl)Cl` (configuration not stated), the call was inactive.

For the compound `Cc1cnc(C2=NC(C)(C(C)C)C(=O)N2)c(C(=O)O)c1` (configuration not stated), the result was inactive.

Take `CCCCOCN(C(=O)CCl)c1c(CC)cccc1CC`: the outcome was inactive.

With `COP(=O)(OC)O/C(C)=C/C(=O)N(C)C`, the compound was classed as inactive.

For the compound `CCC(C)n1c(=O)[nH]c(C)c(Br)c1=O` (configuration not stated), the compound was called inactive.

Consider `Cc1c(COC(=O)[C@@H]2[C@H](/C=C(\Cl)C(F)(F)F)C2(C)C)cccc1-c1ccccc1`, for which the outcome was inactive.

With `Clc1cccc(C(Cl)(Cl)Cl)n1`, the compound was classed as inactive.

Regarding `N#Cc1c[nH]cc1-c1cccc2c1OC(F)(F)O2`, the compound was classed as inactive.

Consider `CCNP(=S)(OC)O/C(C)=C/C(=O)OC(C)C` (configuration not stated), for which the outcome was inactive.

As for `CCCN(CC)CC1COC2(CCC(C(C)(C)C)CC2)O1` (configuration not stated), the compound was classed as inactive.

As to `CC(C)Nc1nc(Cl)nc(NC(C)C)n1`, the result was inactive.

With `Cc1ccc(N=CN(C)C=Nc2ccc(C)cc2C)c(C)c1`, the compound was classed as inactive.

As for `COCC(C)N(C(=O)CCl)c1c(C)csc1C` (configuration not stated), the result was inactive.

As to `CN/C(=N\[N+](=O)[O-])NCc1cnc(Cl)s1`, the call was inactive.

`O=P(O)(O)CCCl`: the compound was called inactive.

On to `CCOC(=O)C(C)OC(=O)c1cc(Oc2ccc(C(F)(F)F)cc2Cl)ccc1[N+](=O)[O-]` (configuration not stated), for which the result was inactive.

Consider `CCOP(=S)(OCC)Oc1nc(Cl)n(C(C)C)n1`, for which the compound was classed as inactive.

Consider `Nc1c(Cl)c(F)nc(OCC(=O)O)c1Cl`, for which the compound was called inactive.

Take `N#CN=C1SCCN1Cc1ccc(Cl)nc1`: the outcome was inactive.

Tested on in the next test: not listed separately
Put plainly: ATG_SREBP_CIS: Attagene CIS-FACTORIAL HepG2 Assay for human Sterol Regulatory Element Binding (SREBP) (AID 2282962). Particulars: HepG2 Attagene cis-factorial SREBP reporter, mRNA; actives raise or lower the signal. A digest of the protocol: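 Twenty-four hours after chemical dosing of transfected HepG2 cultures, reporter RNA was converted to cDNA, amplified, end-labelled with 6-FAM and resolved by capillary electrophoresis. Responses were fitted relative to DMSO.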
On to `Cn1c(-c2ccccc2)cc(-c2ccccc2)[n+]1C`, for which the compound was called inactive.

Consider `CC(C)C1(C)N=C(c2ncccc2C(=O)O)NC1=O` (configuration not stated), for which the compound was called inactive.

For orientation: AC50 means the concentration at which the activity in the assay is half-maximal. Regarding `COc1ccc(-c2ccccc2)cc1NNC(=O)OC(C)C`, the AC50 was 15.2 µM (active).

`CC(C)=CC1C(C(=O)OCc2coc(Cc3ccccc3)c2)C1(C)C` (configuration not stated): the compound was called inactive.

As for `CCSC(=O)N1CCCCCC1`, the call was inactive.

Take `COc1cc(Cl)c(OC)cc1Cl`: the outcome was inactive.

Turning to `OC(c1ccc(Cl)cc1)(c1ccc(Cl)cc1)C(Cl)(Cl)Cl`, the result was inactive.

For the compound `CCOP(=O)(OCC)Oc1nc(Cl)c(Cl)cc1Cl`, the half-maximal activity concentration (AC50) is 15.6 µM (active).

As to `COC(=O)N(C(=O)N1CO[C@@]2(C(=O)OC)Cc3cc(Cl)ccc3C2=N1)c1ccc(OC(F)(F)F)cc1`, the concentration at half-maximal activity (AC50) is 5.39 µM (active).

For `Cc1nc(N(C)C)nc(OC(=O)N(C)C)c1C`, the compound was called inactive.

On to `CC(C)N1C(=O)c2ccccc2NS1(=O)=O`, for which the AC50 is 50 µM (active).

For the compound `Nc1c(Cl)c(Cl)nc(C(=O)O)c1Cl`, the compound was classed as inactive.

With `CC1(C)C(C=C(Cl)Cl)C1C(=O)OC(C#N)c1cccc(Oc2ccccc2)c1` (configuration not stated), the call was inactive.

Regarding `COC(=O)NS(=O)(=O)c1ccc(N)cc1`, the result was inactive.

Regarding `Cc1cc(C)nc(Nc2ccccc2)n1`, the AC50 was 23 µM (active).

Consider `CNC(=O)Oc1cccc2ccccc12`, for which the compound was called inactive.

In the case of `O=C(O)c1c(Cl)ccc2cc(Cl)cnc12`, the compound was classed as inactive.

Regarding `O=C1C2CC=CCC2C(=O)N1SC(Cl)(Cl)Cl` (configuration not stated), the call was inactive.

As for `Cc1cnc(C2=NC(C)(C(C)C)C(=O)N2)c(C(=O)O)c1` (configuration not stated), the call was inactive.

For `CCCCOCN(C(=O)CCl)c1c(CC)cccc1CC`, the outcome was inactive.

For `COP(=O)(OC)O/C(C)=C/C(=O)N(C)C`, the compound was called inactive.

Turning to `CCC(C)n1c(=O)[nH]c(C)c(Br)c1=O` (configuration not stated), the call was inactive.

`Cc1c(COC(=O)[C@@H]2[C@H](/C=C(\Cl)C(F)(F)F)C2(C)C)cccc1-c1ccccc1`: the outcome was inactive.

As for `Clc1cccc(C(Cl)(Cl)Cl)n1`, the outcome was inactive.

As to `N#Cc1c[nH]cc1-c1cccc2c1OC(F)(F)O2`, the outcome was inactive.

Regarding `CCNP(=S)(OC)O/C(C)=C/C(=O)OC(C)C` (configuration not stated), the AC50 was 16.3 µM (active).

`CCCN(CC)CC1COC2(CCC(C(C)(C)C)CC2)O1` (configuration not stated): the AC50 was 24.5 µM (active).

For `CC(C)Nc1nc(Cl)nc(NC(C)C)n1`, the compound was called inactive.

For `Cc1ccc(N=CN(C)C=Nc2ccc(C)cc2C)c(C)c1`, the call was inactive.

On to `COCC(C)N(C(=O)CCl)c1c(C)csc1C` (configuration not stated), for which the AC50 is 5.88 µM (active).

`CN/C(=N\[N+](=O)[O-])NCc1cnc(Cl)s1`: the outcome was inactive.

For `O=P(O)(O)CCCl`, the compound was called inactive.

Take `CCOC(=O)C(C)OC(=O)c1cc(Oc2ccc(C(F)(F)F)cc2Cl)ccc1[N+](=O)[O-]` (configuration not stated): the AC50 is 19.3 µM (active).

Regarding `CCOP(=S)(OCC)Oc1nc(Cl)n(C(C)C)n1`, the concentration at half-maximal activity (AC50) is 5.98 µM (active).

Regarding `Nc1c(Cl)c(F)nc(OCC(=O)O)c1Cl`, the compound was classed as inactive.

As for `N#CN=C1SCCN1Cc1ccc(Cl)nc1`, the outcome was inactive.

Source of the values: PubChem BioAssay (EPA / NIEHS).
